Laboratory results reported in PubChem BioAssay (NCI).
About 83,000 compounds went through this panel and 20% of them were active in at least one assay; those are over-represented in the sample as a whole.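 Step 1: grow cells in 96-well plates. Step 2: add test compound at a single concentration. Step 3: incubate 48 h. Step 4: record percent growth.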

How the values were obtained:
Test in all cases: NCI-60 one-dose screen, 48 h (100 = growth as untreated, 0 = no growth, -100 = all killed)
Conditions in all cases: 10 µM unless noted; active means growth percent below 10; inactive means the rest
NCI-H23 lung = system: NCI-H23 lung
NCI-H226 lung = system: NCI-H226 lung
NCI-H322M lung = system: NCI-H322M lung
HOP-62 NSCLC = system: HOP-62 NSCLC
NCI-H460 lung = system: NCI-H460 lung
HOP-92 NSCLC = system: HOP-92 NSCLC
NCI-H522 lung = system: NCI-H522 lung
A549/ATCC NSCLC = system: A549/ATCC NSCLC
786-0 renal = system: 786-0 renal
COLO 205 colon = system: COLO 205 colon
DU-145 prostate = system: DU-145 prostate
K-562 leukemia = system: K-562 leukemia
MALME-3M melanoma = system: MALME-3M melanoma
MDA-MB-231 breast = system: MDA-MB-231 breast
RXF 393 renal = system: RXF 393 renal
SF-268 CNS = system: SF-268 CNS
SF-295 CNS = system: SF-295 CNS
SF-539 CNS = system: SF-539 CNS
UACC-257 melanoma = system: UACC-257 melanoma
M14 melanoma = system: M14 melanoma

Measured: growth

CCOC(=O)Nc1ccc(-c2ccc3c(c2)NC(=O)/C3=C\c2ccc[nH]2)cc1
inactive: NCI-H23 lung 47.3% | NCI-H226 lung 68% | NCI-H322M lung 63.1% | HOP-62 NSCLC 91.9% | NCI-H460 lung 37.1% | HOP-92 NSCLC 102% | NCI-H522 lung 97.8% | A549/ATCC NSCLC 103% | 786-0 renal 108% | COLO 205 colon 125% | DU-145 prostate 110% | K-562 leukemia 92.3% | MALME-3M melanoma 110% | MDA-MB-231 breast 69.3% | RXF 393 renal 112% | SF-268 CNS 100% | SF-295 CNS 101% | SF-539 CNS 94% | UACC-257 melanoma 113% | M14 melanoma 103%

CCc1c(Cl)nc(N)nc1Nc1ccc(C)c(C)c1
inactive: NCI-H23 lung 96.9% | NCI-H226 lung 83.5% | NCI-H322M lung 110% | HOP-62 NSCLC 92.7% | NCI-H460 lung 80.7% | HOP-92 NSCLC 112% | NCI-H522 lung 81.9% | A549/ATCC NSCLC 99.3% | 786-0 renal 101% | COLO 205 colon 106% | DU-145 prostate 99.5% | K-562 leukemia 96.5% | MALME-3M melanoma 100% | MDA-MB-231 breast 97.3% | RXF 393 renal 93.9% | SF-268 CNS 97.9% | SF-295 CNS 93.2% | SF-539 CNS 100% | UACC-257 melanoma 105% | M14 melanoma 104%

COc1ccccc1NC(=O)C1CC(c2ccc(F)cc2)=NO1 (stereo not given)
inactive: NCI-H23 lung 100% | NCI-H226 lung 99.2% | NCI-H322M lung 102% | HOP-62 NSCLC 97.5% | NCI-H460 lung 98.5% | HOP-92 NSCLC 89.7% | NCI-H522 lung 92.6% | A549/ATCC NSCLC 95.2% | 786-0 renal 101% | COLO 205 colon 111% | DU-145 prostate 106% | K-562 leukemia 95% | MALME-3M melanoma 100% | MDA-MB-231 breast 98.5% | RXF 393 renal 97% | SF-268 CNS 97.4% | SF-295 CNS 96.2% | SF-539 CNS 95.5% | UACC-257 melanoma 107% | M14 melanoma 104%

O=[N+]([O-])c1cc(Br)c2cccc3c2c1CC3
inactive: NCI-H23 lung 106% | NCI-H226 lung 103% | NCI-H322M lung 106% | HOP-62 NSCLC 118% | NCI-H460 lung 106% | HOP-92 NSCLC 97.1% | NCI-H522 lung 108% | A549/ATCC NSCLC 98.5% | 786-0 renal 96.5% | COLO 205 colon 118% | DU-145 prostate 112% | K-562 leukemia 100% | MALME-3M melanoma 120% | MDA-MB-231 breast 87.1% | RXF 393 renal 110% | SF-268 CNS 109% | SF-295 CNS 116% | SF-539 CNS 103% | UACC-257 melanoma 106% | M14 melanoma 104%
